# Reference: PubChem BioAssay AID890 (National Center for Advancing Translational Sciences (NCATS), 2007)
# Values without a mark were called inactive. Calls of active or inactive are those of the source. The call rests on the fitted dose curve; in most records, active means well fitted activation curve with a large enough effect; inactive means flat fitted curve, though single readings scatter.
# Assay: Confirmation Concentration-Response Assay for Epigenetic Modulators
# Settings: murine C127i cells, silenced GFP reporter derepression, imaging; series mostly up to 46 µM; GFP activation: at the top concentration
# Description: NIH Molecular Libraries Screening Centers Network [MLSCN] NIH Chemical Genomics Center [NCGC] MLSCN Grant: 1 X01 MH079860-01 Assay Provider: Elisabeth D. Martinez, University of Texas SW Medical Center NCGC Assay Overview: The Locus Derepression assay detects the derepression of a GFP reporter that is stably integrated in a region of the genome of murine c127i mammary cells that is presumably silenced. GFP transcription in this construct is controlled by a CMV promoter, which normally is strong and constitutively active. However, this line was selected for lack of constitutive expression of the GFP protein. GFP production can be induced by incubating the cells with histone deacetylase or DNA methyltransferase inhibitors. Compounds that cause derepression of the locus to express GFP are identified by enumerating GFP positive cells using a laser-scanning microplate cytometer.
# NCGC Assay Protocol Summary: Two hundred and fifty cells in 5 uL per well were dispensed into black, clear-bottom 1536-well plates. Twenty-three nL compound was transferred to the assay plate and cells were incubated 30 hours at 37 C. Medium was removed, cells were washed two times with PBS, and GFP-positive cells were enumerated as fluorescent objects between the sizes of 20 to 120 um width and depth using a laser-scanning microplate imager (Acumen Explorer Ex3, TTP Labtech) Keywords: NIH Roadmap, MLSCN, MLI, MLSMR, qHTS, NCGC, qHTS, HDAC, DNMT, HAT, DNA methyltransferases, histone acetyl transferases, histone deacetylases
Compound,GFP activation,Potency
CCNc1nc(NCC)nc(-n2nc(C)cc2C)n1,2.5%,
CCN(CC)c1ccc2cc(-c3nc4ccccc4[nH]3)c(=O)oc2c1,,0.56 µM (active)
O=C(Cc1ccccc1)NC(c1ccco1)c1ccc2cccnc2c1O (centres undefined),,16.2 µM (active)
CN1C(=S)SC(c2ccccc2)N(C)C1c1ccccc1 (centres undefined),0.5%,
